# Experimental data: PubChem BioAssay (NCATS)
# “And” between values parts separate entries of the source, which are not always exact repeats. Equal entries are not always repeated. Records with an inconclusive call do not appear. A number with no mark means an inactive call. The source made the active and inactive calls. Unless noted, calls come from the whole dose curve; as a rule, active = well fitted curve in the direction sought with a large enough effect; inconclusive = small, poorly fitted or top-dose-only effect, or another doubt; inactive = no such curve, though single readings can be large; an effect the other way counts as inactive or inconclusive.
# What was measured:
# [1] = S16 Schwann cell viability assay (CellTiter-Glo assay) (AID 624031); conditions: S16 rat Schwann cells viability, 24 h; series mostly up to 57.5 µM; note: nearly all actives have a fitted effect of over 70% in size; note: potency is the fitted concentration of half-maximal effect
# How it was run: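 Native S16 Schwann cells (rat), serum-containing medium, overnight attachment then 24 h drug exposure at 37 °C/5% CO2. CellTiter-Glo ATP signal; normalized to cell-free and vehicle wells.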
# [2] = S16 Schwann cell PMP22 intronic element firefly luciferase assay (AID 624032); conditions: S16 rat Schwann cells, PMP22 element FLuc, 24 h; series mostly up to 57.5 µM; note: nearly all actives have a fitted effect of over 30% in size; note: potency is the fitted concentration of half-maximal effect
# How it was run: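 Rat S16 Schwann cells stably carrying firefly luciferase driven by a PMP22 intronic element, in 10% FBS, treated 24 h at 37 C. ONE-Glo luminescence normalized to PTC124 control and DMSO (0%); curves classed by r2, magnitude and activity.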
# [3] = system: 3D7; assay: qHTS profiling for inhibitors of Plasmodium falciparum proliferation (AID 504749); note: nearly all actives have a fitted effect of over 60% in size; note: potency is the fitted concentration of half-maximal effect; conditions: P. falciparum in erythrocytes, SYBR Green DNA, 72 h; series mostly up to 28.7 µM
# How it was run: (§1)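 SYBR Green fluorescence (ex 485 nm, em 535 nm) reports parasite DNA after 72 h compound exposure of infected red cells at 0.3% parasitemia, 2.5% hematocrit; signal normalized to 0.29 uM artemisinin and vehicle wells.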
# [4] = system: 7G8; assay: as above; conditions: P. falciparum in erythrocytes, SYBR Green DNA, 72 h; series mostly up to 28.7 µM
# How it was run: as §1
# [5] = system: AA1029; assay: as above; conditions: P. falciparum in erythrocytes, SYBR Green DNA, 72 h; series mostly up to 28.7 µM
# How it was run: as §1
# [6] = system: CP211; assay: as above; conditions: P. falciparum in erythrocytes, SYBR Green DNA, 72 h; series mostly up to 28.7 µM
# How it was run: as §1
# [7] = system: CP217; assay: as above; conditions: P. falciparum in erythrocytes, SYBR Green DNA, 72 h; series mostly up to 28.7 µM
# How it was run: as §1
# [8] = system: CP238; assay: as above; conditions: P. falciparum in erythrocytes, SYBR Green DNA, 72 h; series mostly up to 28.7 µM
# How it was run: as §1
# [9] = system: CP269; assay: as above; conditions: P. falciparum in erythrocytes, SYBR Green DNA, 72 h; series mostly up to 28.7 µM
# How it was run: as §1
# [10] = system: DIV14; assay: as above; conditions: P. falciparum in erythrocytes, SYBR Green DNA, 72 h; series mostly up to 28.7 µM
# How it was run: as §1
# [11] = system: DIV17; assay: as above; conditions: P. falciparum in erythrocytes, SYBR Green DNA, 72 h; series mostly up to 28.7 µM
# How it was run: as §1
# [12] = system: Dd2; assay: as above; conditions: P. falciparum in erythrocytes, SYBR Green DNA, 72 h; series mostly up to 28.7 µM
# How it was run: as §1
# [13] = system: ECU; assay: as above; conditions: P. falciparum in erythrocytes, SYBR Green DNA, 72 h; series mostly up to 28.7 µM
# How it was run: as §1
# [14] = system: FAB9; assay: as above; conditions: P. falciparum in erythrocytes, SYBR Green DNA, 72 h; series mostly up to 28.7 µM
# How it was run: as §1
# [15] = system: ICS; assay: as above; conditions: P. falciparum in erythrocytes, SYBR Green DNA, 72 h; series mostly up to 28.7 µM
# How it was run: as §1
# [16] = system: N140; assay: as above; conditions: P. falciparum in erythrocytes, SYBR Green DNA, 72 h; series mostly up to 28.7 µM
# How it was run: as §1
# [17] = system: P93_24; assay: as above; conditions: P. falciparum in erythrocytes, SYBR Green DNA, 72 h; series mostly up to 28.7 µM
# How it was run: as §1
# [18] = system: PAD; assay: as above; conditions: P. falciparum in erythrocytes, SYBR Green DNA, 72 h; series mostly up to 28.7 µM
# How it was run: as §1
# [19] = system: TAB165; assay: as above; conditions: P. falciparum in erythrocytes, SYBR Green DNA, 72 h; series mostly up to 28.7 µM
# How it was run: as §1
# [20] = target: Glucocorticoid receptor (Homo sapiens) (UniProt P04150); assay: qHTS assay for small molecule agonists of glucocorticoid receptor signaling (AID 588532; active = well fitted curve in the direction sought with a large enough effect in the signal ratio, with a control signal flat; the % refers to the signal ratio;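 note: 100% = dexamethasone at 0.1 µM and 0% = DMSO only wells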); conditions: HeLa MMTV-bla, beta-lactamase ratio, agonist, 18 h; hits give high values; percent of dexamethasone control, DMSO zero
# Sequence of Glucocorticoid receptor (Homo sapiens) (P04150 whole entry, looked up): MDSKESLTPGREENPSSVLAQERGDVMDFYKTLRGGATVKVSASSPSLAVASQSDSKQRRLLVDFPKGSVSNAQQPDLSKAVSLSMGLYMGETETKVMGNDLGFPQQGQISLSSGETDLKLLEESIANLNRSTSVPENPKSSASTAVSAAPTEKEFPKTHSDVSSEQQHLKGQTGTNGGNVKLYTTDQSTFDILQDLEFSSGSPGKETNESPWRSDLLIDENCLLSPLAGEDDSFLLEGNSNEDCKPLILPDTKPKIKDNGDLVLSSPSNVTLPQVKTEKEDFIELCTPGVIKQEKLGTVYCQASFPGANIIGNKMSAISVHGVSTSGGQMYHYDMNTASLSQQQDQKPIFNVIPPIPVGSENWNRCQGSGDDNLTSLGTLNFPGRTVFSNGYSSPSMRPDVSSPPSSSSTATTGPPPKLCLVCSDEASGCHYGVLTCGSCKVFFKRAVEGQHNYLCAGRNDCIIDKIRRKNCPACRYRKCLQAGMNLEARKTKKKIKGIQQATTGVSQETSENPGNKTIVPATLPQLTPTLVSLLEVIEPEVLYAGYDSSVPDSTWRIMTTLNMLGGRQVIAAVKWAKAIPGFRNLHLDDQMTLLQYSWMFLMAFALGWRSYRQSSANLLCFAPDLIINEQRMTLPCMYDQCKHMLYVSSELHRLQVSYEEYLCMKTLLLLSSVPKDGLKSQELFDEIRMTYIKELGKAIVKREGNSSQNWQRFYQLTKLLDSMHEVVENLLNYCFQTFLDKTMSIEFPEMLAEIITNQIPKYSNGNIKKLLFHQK
# How it was run: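 Cells were plated and rested 3-5 h at 37 C, compounds were added in titration and incubated 18 h, then CCF4 substrate was loaded for 2 h at RT before reading blue/green fluorescence. EC50 came from Hill-equation fitting.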
Compound,Potency [1],Potency [2],Potency [3],Potency [4],Potency [5],Potency [6],Potency [7],Potency [8],Potency [9],Potency [10],Potency [11],Potency [12],Potency [13],Potency [14],Potency [15],Potency [16],Potency [17],Potency [18],Potency [19],activation [20]
Oc1cc[c]([Hg][Cl])cc1,1.14 µM (active),0.907 µM (active),8.91 µM (active),3.16 µM (active),11.2 µM (active),10.7 µM (active),8.91 µM (active),10 µM (active),8.49 µM (active),7.57 µM (active),6.75 µM (active),11.2 µM (active),10 µM (active),10 µM (active),7.94 µM (active),6.31 µM (active),11.2 µM (active),11.2 µM (active),10 µM (active),–
OCCN(CCO)CCO,–,–,–,–,–,–,–,–,–,–,–,–,–,–,–,–,–,–,–,-3.04%
CCOc1cc(C=O)ccc1O,–,–,–,–,–,–,–,–,–,–,–,–,–,–,–,–,–,–,–,0.229% and -4.79%
C[N+](C)(C)CC(=O)[O-],inactive,inactive,inactive,inactive,inactive,inactive,inactive,inactive,inactive,inactive,inactive,inactive,inactive,inactive,inactive,inactive,inactive,inactive,inactive,–
